In PubChem BioAssay AID777 (Sanford-Burnham Center for Chemical Genomics, 2007):
In all, about 96,000 compounds went through this assay and about 19,000 (20%) were called active.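 The calls were made as follows: active = blocking of liver enzyme CYP2C9 beyond about 50% at 5 µM (limit read from the data); inactive = the rest.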 Only a sample is shown.

The compounds below were run against Cytochrome P450 2C9 (Homo sapiens) (UniProt P11712) (assay: blockers of cytochrome P450 2C9 activity – biochemical, luminescence, ADME assay, primary screen (AID 777)). Conditions: CYP2C9 Supersomes, luciferin-H conversion, at 5 µM, stronger effect = higher value.
Sequence of Cytochrome P450 2C9 (Homo sapiens) (P11712 whole entry, looked up): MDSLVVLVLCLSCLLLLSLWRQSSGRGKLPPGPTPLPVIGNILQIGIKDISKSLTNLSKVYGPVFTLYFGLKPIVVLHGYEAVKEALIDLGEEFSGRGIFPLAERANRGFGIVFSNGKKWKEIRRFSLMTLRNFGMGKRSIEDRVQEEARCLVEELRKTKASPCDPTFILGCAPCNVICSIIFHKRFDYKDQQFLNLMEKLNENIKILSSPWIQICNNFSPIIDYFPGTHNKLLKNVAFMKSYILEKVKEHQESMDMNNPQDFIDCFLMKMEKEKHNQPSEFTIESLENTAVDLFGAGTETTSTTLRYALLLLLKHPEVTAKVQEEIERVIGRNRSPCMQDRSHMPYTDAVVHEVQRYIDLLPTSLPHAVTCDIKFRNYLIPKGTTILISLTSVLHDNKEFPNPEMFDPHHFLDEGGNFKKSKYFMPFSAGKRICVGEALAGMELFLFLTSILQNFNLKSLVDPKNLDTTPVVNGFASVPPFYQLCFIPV
In the case of CC1CCc2c(sc(NC(=O)c3ccc(Cn4cc(Br)cn4)o3)c2C(N)=O)C1 (configuration not stated), the inhibition is reported as 81.5% (active). With O=C(CSc1nnc(-c2ccco2)n1-c1ccccc1)NCCc1ccccc1 the inhibition was 30.9% (inactive). For O=C(CSCc1ccc(Br)cc1)Nc1ccc(S(=O)(=O)N2CCCCCC2)cc1, the inhibition was 56.5% (active). With CCOCCCNC(=O)Cc1cc(=O)[nH]c(=O)[nH]1 the inhibition was -6.2% (inactive). Nc1nnnn1/N=C/c1cccs1 was tested, and the inhibition was -2% (inactive). In the case of CCOC(=O)CSc1nnc(NC(=O)c2cccc(S(=O)(=O)N3CCCCC3)c2)s1, the inhibition is reported as 35.5% (inactive). With CCOC(=O)N1CCN(C(=O)C2CC(c3ccc(F)cc3)=NO2)CC1 (configuration not stated) the inhibition was 8.8% (inactive). CC(C)CC[n+]1ccn(C2=C([O-])c3ccccc3C(=O)/C2=N\S(=O)(=O)c2ccccc2)c1 was tested, and the inhibition was 40.4% (inactive). CC12C(=O)N(n3cnnc3)C(=O)C1C1C=CC2C1 (configuration not stated) was tested, and the inhibition was 1.9% (inactive). In the case of CC(C)C(C(=O)NC1CCCCC1)N(CC1CCCO1)C(=O)CNS(=O)(=O)c1ccc(F)cc1 (configuration not stated), the inhibition is reported as -3.2% (inactive). For O=C(Cn1nnc(-c2ccccc2)n1)NCc1ccccc1, the inhibition was -11.3% (inactive). In the case of O=C(NCc1ccc2c(c1)OCO2)C1CCCN(S(=O)(=O)c2cccs2)C1 (configuration not stated), the inhibition is reported as 92.5% (active). In the case of COc1ccc(C(=O)N2CCC(C(=O)Nc3cccc(C)c3)CC2)cc1OC, the inhibition is reported as 8.3% (inactive). For O=C(CSc1ccccc1)Nc1ccc(NC(=O)c2ccco2)cc1, the inhibition was 42.7% (inactive). With N=C(N)SCc1cccc2ccccc12 the inhibition was -24.4% (inactive). With CC(C)CCNC(=O)Cn1c(=O)oc2cc(S(=O)(=O)N3CC(C)CC(C)C3)ccc21 (configuration not stated) the inhibition was 51.3% (active). For CC(C)C(NC(=O)c1ccc(Cl)cc1)C(=O)O (configuration not stated), the inhibition was -5.3% (inactive). With COc1ccc(Oc2coc3cc(OC(=O)c4cncc(Br)c4)ccc3c2=O)cc1 the inhibition was -54.5% (inactive). For COc1cccc(OCc2cc(/C=N/NC(=O)c3nc(Cl)c(Cl)c(N)c3Cl)ccc2OC)c1, the inhibition was 84% (active). COc1ccc(C(=O)Nc2ccc(S(=O)(=O)Nc3onc(C)c3C)cc2)cc1OC was tested, and the inhibition was 1.2% (inactive). In the case of c1ccc(CCc2nc(-c3ccncc3)no2)cc1, the inhibition is reported as 93% (active). CCC(=O)N1CCN=C1SCc1ccc(F)cc1 was tested, and the inhibition was 11% (inactive). Cc1nc2nc(C)c(CCC(=O)N3CCN(c4ccccc4)CC3)c(C)n2n1 was tested, and the inhibition was 0.9% (inactive). For Cc1csc(=NC(=O)c2ccccc2)n1CCO, the inhibition was 32.3% (inactive). In the case of N#C/C(=C(/O)COc1cccc2ccccc12)c1nc2ccccc2[nH]1, the inhibition is reported as -6.1% (inactive). O=C(Nc1cc2c3c(c1)C1CCCC1CN3CC1CCCC21)c1ccc([N+](=O)[O-])cc1 (configuration not stated) was tested, and the inhibition was 96.3% (active). For COc1ccccc1OCCNc1cc(N2CCOCC2)ccc1[N+](=O)[O-], the inhibition was 55.8% (active). In the case of Cc1ccc2oc(=O)c3cnn(CC(=O)N(Cc4ccco4)C4CCCCC4)c3c2c1, the inhibition is reported as 19.5% (inactive). For CC(C)(C)c1cc(CN2CCN(CCC#N)CC2)cc(C(C)(C)C)c1O, the inhibition was 4.9% (inactive). For COc1ccc(C)cc1NC(=O)c1[nH]c(C)c(C(C)=O)c1C, the inhibition was 34% (inactive). CCCCCN(C(=O)NC(=O)Nc1ccccc1C)S(C)(=O)=O was tested, and the inhibition was 32.9% (inactive). Cc1c(Nc2cc(N3CCCC(C)C3)c3nonc3c2[N+](=O)[O-])c(=O)n(-c2ccccc2)n1C (configuration not stated) was tested, and the inhibition was 41.4% (inactive). With CCCS(=O)(=O)N1CCC(C(=O)NCCCN(C)Cc2ccccc2)CC1 the inhibition was 20.7% (inactive). CC(C)(O)C(=O)NN(C(=O)c1ccccc1)c1cccc(Br)c1 was tested, and the inhibition was -6.8% (inactive). With COc1ccccc1Nc1ncnc2c1oc1ccccc12 the inhibition was 19.7% (inactive). With COc1ccc(C(=O)NN(C)c2nc(-c3ccccc3)cc(C)c2S(C)(=O)=O)cc1 the inhibition was 13.3% (inactive). CCCc1nnc(NC(=O)c2cc(OC)cc(OC)c2)s1 was tested, and the inhibition was 21.7% (inactive). With CNC(=O)c1nnn(-c2ccccc2)c1C(=O)NC the inhibition was -7.1% (inactive). With S=C1SCN(CCN2CCOCC2)CN1Cc1ccccc1 the inhibition was 22.3% (inactive). For CCOc1ccc(CN(Cc2ccco2)C(c2cccs2)c2nnnn2C(C)(C)C)cc1 (configuration not stated), the inhibition was 77.2% (active). For Cc1cc(C)cc(N(C(C)C(=O)Nc2c(C)n(C)n(-c3ccccc3)c2=O)S(C)(=O)=O)c1 (configuration not stated), the inhibition was 16.6% (inactive). For Cc1ccc(-c2csc(NC(=O)c3cccs3)n2)cc1, the inhibition was 3.3% (inactive). In the case of CC(c1ccco1)N(C(=O)Nc1ccccc1)C1CCCCC1 (configuration not stated), the inhibition is reported as 81.3% (active). O=C1c2oc3ccc(Br)cc3c(=O)c2C(c2cccc(F)c2)N1CCO (configuration not stated) was tested, and the inhibition was 23.9% (inactive). In the case of CC(=O)Nc1ccn(Cc2c(F)cccc2Cl)n1, the inhibition is reported as 6.2% (inactive). In the case of CCOC(=O)Cc1csc(NC(=O)CN(C)S(=O)(=O)c2ccc3c(c2)CCC(=O)N3)n1, the inhibition is reported as 65.5% (active). With Cc1nc(C)c(C(=O)N(c2ccc(C)c(C)c2)C(C(=O)NCc2ccco2)c2ccccc2)s1 (configuration not stated) the inhibition was 46.6% (inactive). With Cc1ccc(Cn2nnc3c(=O)n(CC(=O)N4CCCCC4)cnc32)cc1 the inhibition was -4.1% (inactive). For O=C(CSCc1ccc([N+](=O)[O-])cc1)Nc1cccc(C(=O)Nc2ccccc2C(=O)O)c1, the inhibition was 93.9% (active). Cc1ccc(N2C(=O)C(Cc3ccccc3)NC2=S)cc1 (configuration not stated) was tested, and the inhibition was 78.4% (active). For Cc1ccc(OCC(O)CN2CCN(CC(O)COc3ccc(C)cc3Cl)CC2)c(Cl)c1 (configuration not stated), the inhibition was -10.1% (inactive). In the case of CC1(N2CCOCC2)CC2(O)C(=[N+]1[O-])CCc1nonc12 (configuration not stated), the inhibition is reported as 31.8% (inactive). In the case of COc1ccccc1NC(=O)CSc1nnc(Cn2nnc(-c3ccccc3)n2)n1-c1ccccc1, the inhibition is reported as 40.2% (inactive). For O=C(NCc1ccccn1)c1cnc2sccn2c1=O, the inhibition was -4% (inactive). COc1ccc(N2CCN(CCNC(=O)CCN3C(=O)COc4ccccc43)CC2)cc1 was tested, and the inhibition was -2.8% (inactive). With O=S(=O)(c1ccc2ccccc2c1)N1CCN(S(=O)(=O)N2CCOCC2)CC1 the inhibition was -53.6% (inactive). With Cc1cc(C)nc(SCc2nnc(SCC(=O)OC3CCCCC3)o2)n1 the inhibition was 7% (inactive). CCn1c(-c2ccoc2C)n[nH]c1=S was tested, and the inhibition was 2.9% (inactive). For C=CCC(NCc1ccco1)c1ccc(OC)cc1 (configuration not stated), the inhibition was -14.6% (inactive). For Cn1c(NN)nc2sc3c(c2c1=O)CCC3, the inhibition was 68.1% (active). For O=C(Nc1c(C(=O)N2CCCCC2)cnn1-c1ccccc1)c1ccco1, the inhibition was -0.7% (inactive). With O=C(Cn1c(=S)nc2ccccn21)N1CCc2ccccc2C1 the inhibition was 4.1% (inactive). CCN1CCc2c(C#N)c(NCc3ccccc3)nc(NCCO)c2C1 was tested, and the inhibition was 35.5% (inactive). With COC(=O)[C@@H](NC(=O)Nc1cc(Cl)ccc1C)C(C)C the inhibition was 10% (inactive). Cc1ccc(C(c2nnnn2CS(=O)(=O)c2ccc(C)cc2)N2CCC(C)CC2)cc1 (configuration not stated) was tested, and the inhibition was -18.8% (inactive). CN=C1SC(CC(=O)Nc2ccc(C(=O)O)cc2)C(=O)N1C (configuration not stated) was tested, and the inhibition was 8.3% (inactive). With CC(C)Oc1ccc(C2NC(=O)NC2=O)cc1 (configuration not stated) the inhibition was -28.2% (inactive). For Fc1ccc(-c2ccc(-c3nn4c(-c5ccco5)nnc4s3)o2)cc1, the inhibition was 7.3% (inactive). Cc1cccc(NC(=O)c2ccc3ccccc3n2)n1 was tested, and the inhibition was -0.8% (inactive). Cc1ccc(Cc2nc(-c3cccc(C)c3)no2)cc1 was tested, and the inhibition was -9.2% (inactive). For CN(C)CCCNc1c2c(c(C#N)c3nc4ccccc4n13)CCC2, the inhibition was 7.3% (inactive). With CC(=O)NS(=O)(=O)c1ccccc1 the inhibition was 0.2% (inactive). With Cc1cc(C)c2c(c1)cc(C)c1nnc(SCC(=O)Nc3cc(C)on3)n12 the inhibition was 10.5% (inactive). With Cc1ccc(C)c(NS(=O)(=O)c2cc(Br)cnc2N)c1 the inhibition was 63.5% (active). With Cc1c(CN2CCC(C)CC2)c(=O)n(-c2ccccc2)n1C the inhibition was -8% (inactive). With O=C(CCOc1ccccc1)NCc1ccccc1 the inhibition was 6.9% (inactive). COc1ccc(CCNC(=O)c2cc3sccc3n2C)cc1OC was tested, and the inhibition was 26.8% (inactive). In the case of COc1ccc(N2CCN(C(=O)CSc3nc4cc(OC)c(OC)cc4cc3C#N)CC2)cc1, the inhibition is reported as 26.1% (inactive). For CCN(CC)S(=O)(=O)c1ccc2[nH]cc(C(=O)NCCc3ccccc3)c(=O)c2c1, the inhibition was 22.4% (inactive). CC(C)NC(=O)C(=O)N/N=C/c1ccco1 was tested, and the inhibition was -20.6% (inactive). For CCOC(=O)CSc1nnc(CNC(=O)c2cccs2)n1-c1cc(OC)ccc1OC, the inhibition was 31.7% (inactive). For O=C(CCC(=O)OCc1cccc(C(=O)Oc2ccccc2)c1)Nc1cccc2ccccc12, the inhibition was 95.5% (active). For CC(C)(C)c1csc(NC2=NS(=O)(=O)c3ccccc32)n1, the inhibition was 17.4% (inactive). With Cn1c(=O)[nH]c(=O)c2c1nc(N(CCO)Cc1ccccc1)n2Cc1ccccc1Cl the inhibition was 25.8% (inactive). For CC(NC(=O)C1CCC(CNc2c(N3CCOCC3)c(=O)c2=O)CC1)c1ccccc1 (configuration not stated), the inhibition was -6.7% (inactive). With COC(=O)C(NC(=O)c1ccc(OC)cc1)(Nc1ncc(S(=O)(=O)c2ccc([N+](=O)[O-])cc2)s1)C(F)(F)F (configuration not stated) the inhibition was 66.3% (active). CCCCOCCCNC(=O)c1ccccc1OCC was tested, and the inhibition was -187% (inactive). For O=C1OC(c2ccc(Cl)cc2)=N/C1=C\c1cccnc1, the inhibition was 18.2% (inactive). O=C(Nc1ccc2c(c1)OCCO2)c1ccc(Cl)c(S(=O)(=O)N2CCCCC2)c1 was tested, and the inhibition was 97.2% (active). In the case of O=C(C1=C(O)C(=O)N(c2ncccn2)C1c1cccs1)c1ccco1 (configuration not stated), the inhibition is reported as -13.2% (inactive). For O=C(CN1CCOCC1)Nc1ccccc1, the inhibition was 11.4% (inactive). With CCOc1cc2[nH]c(=S)n(CCN3CCCCC3C)c(=O)c2cc1OCC (configuration not stated) the inhibition was 17.7% (inactive). For O=C(NC1=NCCS1)c1ccc(Cl)s1, the inhibition was 3.9% (inactive). In the case of Cc1noc(C)c1C(=O)N(CC(=O)NC1CCCC1)Cc1ccccc1F, the inhibition is reported as 26.2% (inactive). O=C(Nc1cnccn1)c1cccnc1 was tested, and the inhibition was -0.8% (inactive). For CCn1c(CSc2ncccn2)nnc1SCC(=O)N1c2ccccc2CC1C (configuration not stated), the inhibition was -1.7% (inactive). c1ccc2c(CNn3cnnc3)cccc2c1 was tested, and the inhibition was -2.3% (inactive).
